Assay outcomes deposited in PubChem BioAssay by National Center for Advancing Translational Sciences (NCATS).
Only some compounds are listed: those with a hit (about 10% of all), similar ones and a draw of the others.
KB-V1 MDR tox: qHTS assay for MDR1-selective chemotherapeutics: Primary screen using the drug-selected MDR subline cells KB-V1 | KB-V1 MDR cells viability, CellTiter-Glo, 72 h | Potency, µM (titrated, usually from 46.1 µM), most hits filed as cytotoxic | actives 3.4% (n = 400,000) | AID 1347076, 2019; note: % is set by controls: 0 for no effect and ±100 for the full control effect; nearly all actives have a fitted effect of over 60% in size
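Potencies derive from concentration-effect curves fitted to normalized luminescence (CellTiter-Glo) of KB-V1 cells treated for 72 h at 37 degrees C in phenol-red-free DMEM containing 10% FBS.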
RORgamma inh: qHTS for inhibitors of ROR gamma transcriptional activity. Nuclear receptor ROR-gamma (Mus musculus), P51450. Potency, µM (top dose mostly 53.6 µM), for inactives: at the highest dose activity change, negative = inhibition, usual class: inhibitors. actives 5.4% (n = 310,000). Drosophila S2 Gal4-RORgamma UAS-luciferase reporter, 20 h; note: % is set by controls: 0 for no effect and ±100 for the full control effect; nearly all actives have a fitted effect of over 60% in size
Target sequence (P51450 whole entry, looked up, the tested form may be a part): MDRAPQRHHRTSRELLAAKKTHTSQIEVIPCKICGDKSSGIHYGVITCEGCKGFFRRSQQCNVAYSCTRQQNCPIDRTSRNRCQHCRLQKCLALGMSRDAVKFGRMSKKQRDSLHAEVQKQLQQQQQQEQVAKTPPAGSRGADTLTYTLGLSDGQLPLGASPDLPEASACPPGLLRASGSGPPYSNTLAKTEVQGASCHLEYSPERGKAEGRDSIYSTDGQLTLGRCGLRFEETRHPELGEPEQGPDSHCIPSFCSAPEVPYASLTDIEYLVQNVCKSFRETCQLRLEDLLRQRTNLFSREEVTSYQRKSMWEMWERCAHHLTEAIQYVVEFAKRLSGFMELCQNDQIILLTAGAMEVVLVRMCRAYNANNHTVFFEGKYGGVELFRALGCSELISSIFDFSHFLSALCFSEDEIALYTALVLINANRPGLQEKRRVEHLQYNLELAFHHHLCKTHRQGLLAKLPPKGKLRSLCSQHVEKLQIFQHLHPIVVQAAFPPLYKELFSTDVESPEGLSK
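Stably transfected Drosophila Schneider cells are the test system, with ROR gamma fused to Gal4 and luciferase under UAS control; luminescence is read after 20 hr of 700 uM copper sulfate induction at ambient temperature.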
KB-3-1 cytotox: qHTS assay for MDR1-selective chemotherapeutics: Primary screen using the parental adenocarcinoma cell KB-3-1. KB-3-1 viability, CellTiter-Glo ATP luminescence, 72 h. Potency, µM (titrated, usually from 46.1 µM), hits mostly cytotoxic. actives 1.4% (n = 400,000). AID 1347075, 2019; note: % is set by controls: 0 for no effect and ±100 for the full control effect; nearly all actives have a fitted effect of over 60% in size
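Cells are dispensed, compounds pinned in, plates held at 37 °C for 72 h, then CellTiter-Glo is added and luminescence read after 10 minutes. Cell line: parental KB-3-1 in phenol-red-free DMEM, 10% FBS.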
SW480 rerep: A quantitative high throughput screen for small molecules that induce DNA re-replication in SW480 colon adenocarcinoma cells | SW480 DNA re-replication, Hoechst DNA content imaging, 48 h | Potency, µM (highest dose often 46.1 µM), for the others: at the highest dose re-replication activation, most hits filed as activators | actives 1.8% (n = 340,000) | AID 624297, 2012; note: % of control where 0% means no effect; nearly all actives have a fitted effect of over 55% in size
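Hoechst fluorescence of nuclei (405 nm excitation, 500-530 nm emission) measured by plate-scanning imager after 48 hr compound exposure at 37 C; re-replication scored as increased number of nuclei with elevated intensity.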
MCF10A rerep: A quantitative high throughput screen for small molecules that induce DNA re-replication in MCF 10a normal breast cells; Potency, µM (series often up to 46.1 µM), inactives show top-dose activity, positive = re-replication, actives largely listed as activators; actives 2.9% (n = 350,000); MCF 10A DNA re-replication, Hoechst nuclear intensity, 48 h; note: % of control where 0% means no effect; nearly all actives have a fitted effect of over 50% in size
VP16 counter: VP16 counterscreen qHTS for inhibitors of ROR gamma transcriptional activity | Drosophila S2 Gal4-VP16 UAS-luciferase, luminescence, 20 h | Potency, µM (titrated, usually from 53.6 µM), without a hit: top-dose activity, negative = inhibition, usual class: inhibitors | actives 3.5% (n = 310,000) | AID 2546, 2010;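 note: Gal4-VP16 expression switched on by copper sulfate through the metallothionein promoter; % is set by controls: 0 for no effect and ±100 for the full control effect; nearly all actives have a fitted effect of over 50% in size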
Active calls of the source: *; i = inactive; ? = inconclusive; / = not tested or not shown; [ ] = dose if it differs, or a comment. Calls come from the whole dose curve; as a rule, active = well fitted curve in the direction sought with a large enough effect; inconclusive = small, poorly fitted or top-dose-only effect, or another doubt; inactive = no such curve, though single readings can be large; an effect the other way counts as inactive or inconclusive. Potency is the fitted concentration of half-maximal effect.

SMILES | KB-V1 MDR tox | RORgamma inh | KB-3-1 cytotox | SW480 rerep | MCF10A rerep | VP16 counter
CSc1nc2nc3c(cc2c(=O)n1-c1ccccc1C)CCCC3 | ? | -15.3% | ? | -9.2% | 1.9% | 5.01µM*
Clc1cccc(N2CCN(c3nc4ccccc4c4nc(-c5cccnc5)nn34)CC2)c1 | i | / | i | / | / | /
COC(=O)C/C=C\[C@@H](C)[C@@H](/C=N\OC[C@@H](O)[C@H]1O[C@H]2OC(C)(C)O[C@H]2[C@@H]1O)OC | / | -10.6%[10 µM] | / | / | / | -4.2%[10 µM]
CCn1c(=N)c(C(=O)NCc2cccnc2)cc2c(=O)n3cccc(C)c3nc21 | / | -16.5% | / | / | / | -10.4%
CCCN1CCN(C(=S)NCc2ccc(Cl)cc2)CC1 | i | -7.6% | i | 0.0% | 5.8% | -7.8%
Cc1cc(C)n2c(Nc3cccc(C(F)(F)F)c3)c(-c3ccsc3)nc2n1 | i | / | i | / | / | /
Oc1ccccc1-c1cc(-c2ccco2)[nH]n1 | ? | ? | i | 2.6% | ? | ?
CCOC(=O)c1c(NC(=O)CSc2nnc(-c3ccccc3)o2)sc(C(C)=O)c1C | ? | -33.0% | i | 1.7% | 16.3% | 3.2%
CCOC(=O)C(=O)N(C)c1c(CC)nc2c(OCc3ccc(OC(F)F)cc3)cccn12 | i | / | i | / | / | /
COc1ccccc1N1CCN(C(c2cccs2)C(C)NC(=O)c2cccs2)CC1 (stereo not drawn) | 4.11µM* | ? | i | 1.3% | 2.1% | -8.6%
COCCCNC(=S)Nc1ccc(CC(=O)O)cc1 | i | 1.1% | i | ? | ? | -1.3%
COC(=O)C1=C(C)N(Cc2ccccc2)C2=C(C(=O)c3ccccc3)C(c3ccccc3)[C@@](O)(C(=O)OC)C(=O)N2C1c1ccccc1 (stereo partly drawn) | / | 0.8%[10 µM] | / | / | / | -0.7%[10 µM]
CCOC(=O)N1CCC(NC(=O)c2cc(S(=O)(=O)N3CCOCC3)ccc2F)CC1 | i | -5.7% | i | -3.7% | -3.4% | 2.6%
N#Cc1c(NC(=O)c2ccc(Br)o2)n(-c2ccccc2)c2nc3ccccc3nc12 | i | -6.2% | i | ? | ? | -2.2%
CCOC(=O)c1c(NC(=O)C2=C(C)NC(=S)NC2c2ccc(C)cc2)sc(C)c1C (stereo not drawn) | 20.6µM* | 2.82µM* | ? | 2.3% | ? | 3.55µM*
Cc1nc(NCc2ccco2)[nH]c(=O)c1CCC(C)C | i | 7.0% | i | -0.5% | 7.8% | -0.7%
O=C(c1cnccn1)N1CCC2(CCN(Cc3ccncc3)CC2)CC1 | / | -15.8% | / | / | / | -6.6%
CCN(CC)S(=O)(=O)c1ccc(C)c(NC(=O)CNc2cccc(S(=O)(=O)N3CCOCC3)c2)c1 | i | / | i | -527.0% | ? | /
COc1cnc(-c2ccccn2)nc1Oc1cccc(Cl)c1 | 6.51µM* | 2.82µM* | i | 3.4% | 0.9% | 15.8µM*
COc1ccc(NC(=O)N2CC3(CCN(C(=O)c4c(C)noc4C)CC3)C2)cc1 | / | -5.6% | / | / | / | 4.9%
Cc1ccc2occ(CC(=O)N(Cc3ccc(Cl)cc3)C3CCS(=O)(=O)C3)c2c1 (stereo not drawn) | i | / | i | / | / | /
CCCn1c(NCc2ccccn2)nc2ccccc21 | i | 14.1µM* | i | 1.7% | 4.4% | -60.8%
Cc1cnn(C(=S)NCCc2ccccc2)c1 | i | 14.1µM* | i | -5.3% | -4.4% | ?
O=C1c2ccccc2-c2c1cccc2C(=O)N1CCCCCC1 | i | -10.8% | ? | 23.1µM* | -2.5% | -2.0%
CC(C)(C)NC(=S)N/N=C/c1c(Cl)cccc1Cl | i | 4.47µM* | i | -0.7% | 1.9% | 5.01µM*
SMILES | KB-V1 MDR tox | RORgamma inh | KB-3-1 cytotox | SW480 rerep | MCF10A rerep | VP16 counter
CC(C)N1CCc2c(sc(NC(=O)c3ccc4ccccc4c3)c2C(N)=O)C1 | ? | ? | ? | 14.6µM* | 9.2µM* | ?
CC(=O)Nc1ccc(C(=O)CSc2nnc(-c3ccccc3)n2-c2ccccc2)cc1 | i | / | i | / | / | /
Cn1c(=O)n(C)c2cc(CNCc3ccccc3Cl)ccc21 | i | / | i | / | / | /
CN(C)c1nc(-c2ccccn2)nnc1-c1ccccc1 | ? | -27.5% | ? | ? | 19.1% | 1.2%
COc1ccc2nc3n(c(=O)c2c1)-c1cc2ccccc2cc1C(=O)NC3Cc1ccccc1 (stereo not drawn) | ? | / | 11.6µM* | / | / | /
CC(=O)Nc1ccc(/C=C2\C=Cc3ccccc32)cc1 | i | / | i | / | / | /
CC(=Nc1ccc(Br)cc1)c1sc2ccccc2c1O | i | ? | i | 1.0% | 13.3% | ?
COCCN(CC(=O)NC1CCCCC1)C(=O)/C=C/C(=O)c1ccc(OC)cc1O | ? | -7.4% | 18.4µM* | ? | 6.51µM* | 3.6%
Cc1ccccc1NC(=S)Nc1ccc(Br)cc1 | i | 11.2µM* | i | 1.9% | 2.8% | 11.2µM*
CCc1c(C)nc2ncnn2c1N1CCCC(C(=O)NCCc2ccc(OC)cc2)C1 (stereo not drawn) | 14.6µM* | -2.9% | ? | 6.0% | 4.2% | ?
Cc1ccc(S(=O)(=O)Nc2cc(Cl)c(O)c3ncccc23)cc1 | ? | 0.708µM* | ? | 5.17µM* | ? | 1.26µM*
Nc1ncnc2c1ncn2[C@@H]1O[C@H](C(=O)N[C@@H](CO)Cc2ccccc2)[C@@H](O)[C@H]1O | i | / | i | / | / | /
Cc1c(C(=O)OCC(=O)NCCN2C(=O)CSC2=O)oc2c1ccc1ccccc12 | 23.1µM* | 6.2% | i | ? | ? | -0.3%
Nc1c(C(=O)Nc2ccccc2F)sc2nc3c(cc12)CCCCCC3 | 6.51µM* | / | 13µM* | / | / | /
Nn1cnnc1N/N=C/c1ccccc1C(F)(F)F | i | -14.6% | i | -9.7% | ? | -4.9%
c1ccc(N(c2ccccc2)c2nc(N3CCCC3)nc(-n3ccnc3)n2)cc1 | i | 7.08µM* | i | ? | 3.66µM* | 11.2µM*
CCNC(=S)N/N=C/c1cccs1 | i | 0.794µM* | i | -7.3% | -5.7% | 1.41µM*
CCOc1ccc(NC(=O)CN(C)C(=O)CCCOc2ccc(Cl)c(C)c2)cc1OCC | ? | ? | i | -0.9% | ? | -0.3%
O=C1NC[C@H](CCCCN2CCN(CC3CCCCC3)C(=O)C2=O)N(CCc2ccccc2)C1=O | i | / | i | / | / | /
